Data reported in PubChem BioAssay AID488969 (Vanderbilt High Throughput Screening Facility, 2010).
Whole data set: some 110,000 compounds, median “z-score” near -0.1, cut for the highest 2% near 2. The full list was thinned out, with the highest values kept by preference. Activity calls are given as the source filed them.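 Rule for the calls: active = z-score in the third read window above 3 or below -3; inactive = the rest.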

target: Metabotropic glutamate receptor 8 (Rattus norvegicus) (UniProt P70579); experiment: rat mGluR8 modulators via GIRK flux, primary screen, cell-based, thallium flux, HTS (AID 488969); conditions: HEK293 rat mGluR8, GIRK (G protein-gated inwardly rectifying potassium channel) thallium flux, FluoZin2; at 10 µM; stronger effect = higher value; submaximal glutamate (EC20) added with thallium
Sequence (P70579 whole entry, looked up): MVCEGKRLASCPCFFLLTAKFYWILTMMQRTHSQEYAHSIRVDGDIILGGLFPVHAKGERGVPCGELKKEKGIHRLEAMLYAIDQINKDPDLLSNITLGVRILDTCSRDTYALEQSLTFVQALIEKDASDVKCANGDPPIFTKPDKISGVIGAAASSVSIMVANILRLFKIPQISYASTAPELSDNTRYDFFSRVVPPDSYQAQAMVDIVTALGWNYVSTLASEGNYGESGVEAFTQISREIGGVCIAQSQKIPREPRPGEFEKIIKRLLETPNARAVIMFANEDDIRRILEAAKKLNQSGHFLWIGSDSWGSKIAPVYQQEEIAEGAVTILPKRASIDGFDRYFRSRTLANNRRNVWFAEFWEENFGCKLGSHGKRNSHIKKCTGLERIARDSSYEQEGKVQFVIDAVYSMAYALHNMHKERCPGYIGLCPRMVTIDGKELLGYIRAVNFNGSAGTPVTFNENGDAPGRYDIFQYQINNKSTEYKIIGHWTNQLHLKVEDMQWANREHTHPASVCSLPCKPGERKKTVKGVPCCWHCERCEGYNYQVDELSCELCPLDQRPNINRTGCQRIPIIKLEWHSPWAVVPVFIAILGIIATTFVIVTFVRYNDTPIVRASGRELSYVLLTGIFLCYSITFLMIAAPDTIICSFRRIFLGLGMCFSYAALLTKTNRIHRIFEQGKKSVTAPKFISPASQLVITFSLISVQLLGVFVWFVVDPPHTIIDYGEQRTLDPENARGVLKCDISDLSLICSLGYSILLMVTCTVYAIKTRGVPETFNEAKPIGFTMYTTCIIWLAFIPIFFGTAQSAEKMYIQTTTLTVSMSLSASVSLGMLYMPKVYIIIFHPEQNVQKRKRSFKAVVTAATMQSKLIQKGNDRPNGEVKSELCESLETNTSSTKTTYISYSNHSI

Row | SMILES | z-score
1 | COC(=O)c1ccccc1NC(=O)c1cn(-c2ccc(C)c(C)c2)c(=O)c2ccccc12 | 0.0214
2 | CCCCn1c(SCC(=O)Nc2ccc(OC)cc2)nc2ccc(N3CCOCC3)cc2c1=O | 4.35 (active)
3 | Cc1cc(Cl)ccc1OCc1n[nH]c(=S)n1C1CCCCC1 | 7.67 (active)
4 | COC(=O)[C@H](CCSC)NC(=O)N1CCC(C)CC1 | 0.07
5 | COc1nc(N/N=C/c2ccc(-c3ccccc3[N+](=O)[O-])o2)nc(N2CCOCC2)n1 | -0.309
6 | Cc1ccc2nc(-c3ccc(N4C(=N)SC5CS(=O)(=O)CC54)cc3)sc2c1 (centres undefined) | 2.09
7 | CCOC(=O)C1CCN(C(=O)c2cc(OCC)c(OCC)c(OCC)c2)CC1 | 0.856
8 | COc1ccc(OCC(=O)Nc2ccc(N3CCOCC3)c(Cl)c2)cc1 | -0.665
9 | CCOc1ccc2ccccc2c1/C=N/NC(=O)CNC(=O)Cc1ccccc1 | -0.191
10 | O=C(NC(=S)Nc1ccc(NC(=O)c2ccco2)cc1)c1ccccc1 | -0.416
11 | CCCCOc1ccc(/C=N/NC(=S)Nc2cc(C)ccc2C)cc1 | 1.19
12 | O=C(CSc1nc(-c2ccc(F)cc2)cs1)N1CCOCC1 | 3.29 (active)
13 | CC(C)CNC(=O)c1ccccc1NC(=O)Nc1ccccc1 | 0.337
14 | CC1(C)Cc2nc3sc4c(OCc5ccccc5)ncnc4c3cc2CO1 | -0.0531
15 | O=C(CCS(=O)(=O)c1cccc2nsnc12)NCc1ccccc1Cl | 0.429
16 | CCCCCCCn1ccc(=N)cc1 | -0.268
17 | CCOC(=O)N1CCC(n2c(=S)[nH]c3ccccc3c2=O)CC1 | 0.582
18 | Cc1ccccc1Nc1nc(-c2sc(NC(=O)c3ccco3)nc2C)cs1 | -0.239
19 | CC(C)c1nc2cc3ccccc3cc2[nH]1 | 0.396
20 | COc1cc(C)c(S(=O)(=O)N2CCOCC2)cc1C(C)C | 0.397
21 | O=C1CCC(/C=C/c2ccccc2)=NN1Cc1ccc(Cl)c(Cl)c1 | 13.4 (active)
22 | Cc1cc(=O)[nH]c(SCC(=O)NCCc2ccccc2)n1 | 1.96
23 | CNc1nc2ccccc2n1/N=C/c1cccc(OC)c1OC | -1.51

Row | SMILES | z-score
24 | COc1ccccc1NC(=O)c1cc(S(=O)(=O)N2CCC3(CC2)OCCO3)ccc1F | -0.251
25 | C=CCn1c(=S)[nH]c2ccc(Br)cc2c1=O | 15 (active)
26 | CC(=O)Nc1ccc(Oc2nc(C)cc(C)n2)cc1 | 0.187
27 | CCC(Sc1n[nH]c(=O)[nH]c1=O)C(=O)OCc1ccccc1 (centres undefined) | 0.193
28 | C=C(C)[C@H]1CC=C(C)/C(=N/NC(=O)CNc2ccccc2OC)C1 | 0.284
29 | Cc1ccccc1-n1nc(CSc2nc3ccccc3[nH]2)c(-c2ccccc2)c1N | -0.755
30 | CC1CCCN(S(=O)(=O)c2ccc(C(=O)Nc3ccccc3-c3nc4ccccc4[nH]3)cc2)C1 (centres undefined) | -0.205
31 | O=c1[nH]cnc2c1sc1nc3c(c(-c4ccc(Cl)cc4)c12)CCC3 | -0.722
32 | CCCNC(=O)C(Cc1ccccc1)NS(=O)(=O)c1ccc2c(c1)CCC(=O)N2 (centres undefined) | 0.179
33 | CCCCOC(=O)CSc1n[nH]c(=O)[nH]c1=O | -0.957
34 | CC(C)c1ccc(OCC(=O)N(Cc2ccccc2)c2ccccn2)cc1 | -0.499
35 | O=c1/c(=C/c2ccccn2)sc2nc3ccccc3n12 | 0.539
36 | S=C(Nc1ccc(Cl)cc1)c1nc2ccccc2[nH]1 | 6.95 (active)
37 | O=c1c2ccc(Cl)cc2[nH]c(=S)n1CCC1=CCCCC1 | 5.05 (active)
38 | Cc1cccc(S(=O)(=O)Nc2cccc3c2C(=O)c2ccccc2-3)c1 | 8.14 (active)
39 | Fc1ccc(CNC(=S)Nc2ccc(Cl)cc2)cc1 | 0.385
40 | Cc1nnc(NC(=O)CCSc2ccccc2)s1 | 2.67
41 | Cc1nc(-c2ccccc2)sc1-c1n[nH]c(=S)n1C | 0.154
42 | O=C(OCc1ccccc1)C1CCCN1C(=O)c1cccs1 (centres undefined) | -0.219
43 | COCCNC(=O)c1ccc(-n2c(SCc3cc(F)ccc3F)nc3ccccc3c2=O)cc1 | -0.0902
44 | S=c1[nH]nc(C2CCCCC2)n1/N=C/C(Cl)=C\c1ccccc1 | -0.0746
45 | C=CCn1c(-c2ccccc2)c[nH]c1=S | 0.229
46 | CCOC(=O)c1ccc(CNCc2ccccc2)cc1 | -0.07

Row | SMILES | z-score
47 | O=C(CN(Cc1ccccc1)C1=NCCS1)c1ccccc1 | -0.754
48 | Clc1cccc(-c2cc3nc4c(c(N5CCN(c6cnccn6)CC5)n3n2)CCCC4)c1 | -0.109
49 | O=C(CSc1nc2ccccc2[nH]1)N/N=C/C=C/c1ccccc1[N+](=O)[O-] | -0.487
50 | Nn1c(Cc2cccc3ccccc23)nnc1SCCOc1ccc(Br)cc1 | -0.185
51 | Cc1ccc(N(C(C)C(=O)Nc2ccc(S(=O)(=O)N3CCOCC3)cc2)S(C)(=O)=O)cc1 (centres undefined) | 0.137
52 | COC(=O)c1cc(C(=O)OC)cc(N2C(=O)CC(Sc3nc(C)cc(C)n3)C2=O)c1 (centres undefined) | 0.178
53 | CCn1ncc(Cl)c1C(=O)Nc1cc(Cl)ccc1Cl | 0.0474
54 | CCOC(=O)c1c(NC(=O)CCN2C(=O)c3ccccc3C2=O)sc(C(=O)OC(C)C)c1C | -0.193
55 | CCCC(=O)NC(NC(=S)Nc1c(C)n(C)n(-c2ccccc2)c1=O)C(Cl)(Cl)Cl (centres undefined) | -0.165
56 | O=C(c1ccc(Cl)cc1)C1CCN(C(=O)C2CC2)CC1 | 0.108
57 | CCC/C(O)=C1\C(=O)CC(c2ccccc2)CC1=NC (centres undefined) | -0.23
58 | CC(=O)Nc1cccc2c1C(=O)N(c1ccc(C)cc1)C2=O | 0.845
59 | Cc1cccc(C(=O)CC(=O)c2cc(Cl)ccc2O)c1 | 4.14 (active)
60 | O=C(CSc1nnnn1C1CCCCC1)NCc1ccco1 | -0.228
61 | CN(CC(O)COc1ccc(OCC(O)CN(C)C2CCCCC2)cc1)C1CCCCC1 (centres undefined) | 1.64
62 | COc1ccc(C(=O)Nc2ccc(S(=O)(=O)NCc3ccco3)cc2)cc1OC | 3.13 (active)
63 | CCCn1nnc(NC(=O)c2sc3ccccc3c2Cl)n1 | 0.0281
64 | Cc1ccc(CNC(=O)c2ccc3c(=O)n(CCCN4CCCC4=O)c(=S)[nH]c3c2)cc1 | -0.167
65 | Cc1cc(O)c2c(-c3ccccc3)cc(=O)oc2c1 | 2.16
66 | CC1CCCC(NC(=S)NC(=O)c2cncc(Br)c2)C1C (centres undefined) | 6.76 (active)
67 | Cc1cccc(NC(=S)NNC(=O)Cc2ccccc2)c1 | 0.0541
68 | COc1ccc(C(=O)Nc2ccc3c(c2)OCCO3)cc1 | -0.168
69 | Nc1nc(CSC(=S)N2CCN(c3ccccc3)CC2)nc(Nc2ccccc2)n1 | 0.00399
